# Experimental data reported in PubChem BioAssay (NCATS).
# Records with an inconclusive call do not appear. Activity calls are given as the source filed them. Unless noted, the call rests on the fitted dose curve; in most records, active means well fitted curve in the direction sought with a large enough effect; inconclusive means small, poorly fitted or top-dose-only effect, or another doubt; inactive means no such curve, though single readings can be large; an effect the other way counts as inactive or inconclusive.
# Experiments:
# [1] = AP1 Signaling Pathway (AID 357; active means well fitted curve in either direction with a large enough effect, not every such curve was filed as active;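 further: ME-180 reporter cells stimulated with EGF at its EC50 level; on the % scale 0 is the no-effect control and ±100 the full control effect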); conditions: ME-180 AP-1-bla reporter, EGF-induced, beta-lactamase ratio, 5 h; at 7.69 µM (top of the series) unless noted
# Summary of the method: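 Read-out was the 460nm/530nm emission ratio (excitation 405nm) after CCF4 loading for 2.5 hours at room temperature. Cells carried an AP-1-driven beta-lactamase reporter, were stimulated with EC50 EGF plus compound for 5 hours, and AC50 values came from titrations.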
# [2] = target: Cytochrome P450 1A2 (Homo sapiens) (UniProt P05177); assay: p450-cyp1a2 (AID 410; calls by dose curve; further: potency means the concentration at half of the fitted maximal effect;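 on activity change, negative = inhibition: -100% = full effect of reference inhibitor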)
# Chain of Cytochrome P450 1A2 (Homo sapiens) (P05177 whole entry, looked up): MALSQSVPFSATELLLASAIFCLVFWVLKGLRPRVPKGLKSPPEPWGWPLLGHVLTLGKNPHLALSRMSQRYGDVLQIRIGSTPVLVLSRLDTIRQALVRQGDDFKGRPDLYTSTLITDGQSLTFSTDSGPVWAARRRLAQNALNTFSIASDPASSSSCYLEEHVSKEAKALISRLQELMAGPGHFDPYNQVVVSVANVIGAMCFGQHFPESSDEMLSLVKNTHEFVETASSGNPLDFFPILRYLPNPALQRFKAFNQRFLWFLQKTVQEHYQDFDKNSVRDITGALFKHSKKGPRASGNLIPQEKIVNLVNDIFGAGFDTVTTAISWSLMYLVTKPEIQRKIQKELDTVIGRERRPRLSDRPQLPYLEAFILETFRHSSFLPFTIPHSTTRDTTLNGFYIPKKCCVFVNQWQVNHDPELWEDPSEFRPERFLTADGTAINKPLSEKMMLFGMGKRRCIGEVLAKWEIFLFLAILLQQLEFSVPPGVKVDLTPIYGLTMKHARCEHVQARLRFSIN
# Summary of the method: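 Read-out is luminescence from luciferin produced by CYP1A2 demethylation of Luciferin-ME (100uM, at Km). Detection reagent stopped the 60 min NADPH-dependent reaction; signals were normalized to 57 uM furafylline.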
# [3] = NFAT Signaling Pathway (AID 444; active means well fitted curve in either direction with a large enough effect, not every such curve was filed as active;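 further: carbachol stimulus at about its EC50 of 1 µM final; on the % scale 0 is the no-effect control and ±100 the full control effect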); conditions: Jurkat NFAT-bla M1, carbachol, beta-lactamase ratio, 5 h; at 7.69 µM (top of the series) unless noted
# Summary of the method: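 Read-out: CCF4 FRET ratio (460 nm/530 nm) after 1 h RT dye loading, used for %activity and AC50 from titration series. Cells: Jurkat NFAT-β-lactamase/M1 line, treated with compound plus 1 uM carbachol for 5 h, 37 °C.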
# [4] = Stat Signaling Pathway (AID 446; active means well fitted curve in either direction with a large enough effect, not every such curve was filed as active;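 further: ME-180 cervical cancer cells given 40 pM IL-6 alongside compound; SIE-controlled beta-lactamase reporter measured as 460/530 nm FRET emission ratio; on the % scale 0 is the no-effect control and ±100 the full control effect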); conditions: ME-180 (cervical carcinoma) SIE beta-lactamase reporter, IL-6 stimulated, 5 h; at 7.69 µM (top of the series) unless noted
# Summary of the method: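 Emission at 460 and 530 nm (excitation 405 nm) reports SIE-controlled beta-lactamase in ME-180 cells. Cells received compound with 40 pM IL-6 for 5 hrs at 37 C; data scaled between 300 pM IL-6 and 125 nM JAK-inhibitor controls.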
# [5] = target: Glucocorticoid receptor (Homo sapiens) (UniProt P04150); assay: GR-GFP Redistribution (AID 450;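 active means compounds whose dose series gives a full or clear partial fitted curve of increased nuclear translocation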; further: potency means the concentration at half of the fitted maximal effect); conditions: U2OS GR-GFP nuclear translocation, laser cytometry, 2 h
# Chain of Glucocorticoid receptor (Homo sapiens) (P04150 whole entry, looked up, the tested form may be a part): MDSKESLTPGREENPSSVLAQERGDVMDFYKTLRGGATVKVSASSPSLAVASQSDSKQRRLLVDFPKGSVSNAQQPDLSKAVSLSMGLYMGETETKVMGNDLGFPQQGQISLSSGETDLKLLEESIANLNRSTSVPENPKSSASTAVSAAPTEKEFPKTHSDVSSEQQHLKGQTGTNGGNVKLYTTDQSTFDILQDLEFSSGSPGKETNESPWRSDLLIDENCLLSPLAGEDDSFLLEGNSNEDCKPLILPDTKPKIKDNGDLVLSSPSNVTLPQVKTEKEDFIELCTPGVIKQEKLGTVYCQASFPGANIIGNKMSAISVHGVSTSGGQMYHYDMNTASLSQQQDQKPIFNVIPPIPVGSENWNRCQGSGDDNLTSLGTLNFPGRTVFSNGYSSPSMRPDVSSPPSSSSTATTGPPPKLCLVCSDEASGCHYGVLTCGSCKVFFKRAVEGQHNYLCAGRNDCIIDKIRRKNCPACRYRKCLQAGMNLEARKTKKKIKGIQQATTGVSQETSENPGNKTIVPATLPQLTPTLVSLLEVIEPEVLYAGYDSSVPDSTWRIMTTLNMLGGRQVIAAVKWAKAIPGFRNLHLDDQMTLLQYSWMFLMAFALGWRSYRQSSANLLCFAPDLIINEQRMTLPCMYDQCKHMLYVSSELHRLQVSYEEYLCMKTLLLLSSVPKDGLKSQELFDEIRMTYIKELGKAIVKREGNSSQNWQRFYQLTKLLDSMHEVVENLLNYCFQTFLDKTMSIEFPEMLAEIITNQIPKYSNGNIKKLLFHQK
# [6] = target: Glucocorticoid receptor (Homo sapiens) (UniProt P04150); assay: GR-EFC Redistribution (AID 451; calls by dose curve; further: potency means the concentration at half of the fitted maximal effect); conditions: CHO-K1 GR-EFC translocation, beta-gal luminescence, 2 h
# Summary of the method: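 Translocation of GR-ED fusion to nuclear EA restores b-gal, read by luminescence after 1 h room-temperature detection. Engineered CHO-K1 biosensor cells, 1,000/well, exposed 2 h at 37 C to titrations up to 46 uM final.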
# [7] = target: Mitogen-activated protein kinase 10 (Mus musculus) (UniProt Q61831); assay: JNK3 AlphaScreen Assay (AID 530; active means well fitted curve in either direction with a large enough effect, not every such curve was filed as active;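 further: kinase came from lysate of stimulated human HepG2 cells; signal reports phosphorylation of biotinylated GST-cJun 1-79 at Ser73 with 10 µM ATP; on the % scale 0 is the no-effect control and ±100 the full control effect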)
# Summary of the method: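 Kinase buffer: 20 mM Tris-HCl pH 7.6, 10 mM MgCl2, 1 mM DTT, 0.1 mM Na3VO4, 0.01% Tween-20; ATP 10 uM. Substrate biotin-GST-cJun(1-79), enzyme from activated HepG2 lysates. Detection by Ser73 phospho-antibody AlphaScreen.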
# [8] = target: Cytochrome P450 3A4 (Homo sapiens) (UniProt P08684); assay: qHTS Assay for Activators of Cytochrome P450 3A4 (AID 885); further: nearly all actives have a fitted effect of over 65% in size
# Chain of Cytochrome P450 3A4 (Homo sapiens) (P08684 whole entry, looked up): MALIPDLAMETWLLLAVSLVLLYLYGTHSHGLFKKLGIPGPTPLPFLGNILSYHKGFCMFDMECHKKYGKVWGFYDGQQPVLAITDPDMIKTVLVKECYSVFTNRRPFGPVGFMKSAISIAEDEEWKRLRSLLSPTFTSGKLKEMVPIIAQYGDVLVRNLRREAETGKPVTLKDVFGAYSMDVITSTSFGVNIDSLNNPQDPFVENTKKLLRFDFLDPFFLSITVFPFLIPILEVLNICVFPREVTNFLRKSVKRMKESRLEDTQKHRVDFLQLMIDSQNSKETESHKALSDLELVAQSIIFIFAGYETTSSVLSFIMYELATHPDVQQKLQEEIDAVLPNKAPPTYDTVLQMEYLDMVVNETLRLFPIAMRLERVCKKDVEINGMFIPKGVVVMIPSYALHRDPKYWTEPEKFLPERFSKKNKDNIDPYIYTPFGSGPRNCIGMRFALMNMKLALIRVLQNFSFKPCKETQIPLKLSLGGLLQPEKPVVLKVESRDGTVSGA
# Summary of the method: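 Activators are scored by enhanced luminescence from CYP3A4 conversion of luciferin-PPXE (25uM, equal to KM) to luciferin, after 60 min at RT with an NADPH-regenerating system.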
# [9] = Confirmation and Secondary Assay for Modulators of Hemoglobin Beta Chain Splicing at IVS2 654 locus (AID 910);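 further: HeLa cells stably carrying EGFP split by mutant beta-globin IVS2-654 intron; per-well total GFP intensity by laser scanning cytometry after 2-day treatment; % of control where 0% means no effect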
# Summary of the method: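 Readout: per-well total peak green fluorescence (488 nm ex, 500–520 nm em) from objects 5–250 µm, reflecting correct splicing of an EGFP-654 reporter. Compounds were applied for 2 days at 37 °C to overnight-plated HeLa EGFP-654 cells; controls were DMSO and 500 nM IVS2-654 PNA.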
# [10] = qHTS Assay for Lipid Storage Modulators (AID 1519; calls by dose curve); conditions: Drosophila S3 cells, BODIPY lipid droplet/cell ratio, laser cytometry, cells loaded with oleic acid; for activity change, negative = inhibition: at 57.5 µM (top of the series)
# Summary of the method: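 Cells seeded at 5,000 per well were treated with compounds over a concentration series and loaded with oleic acid (400 uM, as added). Lipid droplet fluorescence (488 nm excitation, 500-530 nm channel) was read by laser-scanning cytometry and normalized to 20 uM Triacsin C.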
# [11] = Primary qHTS for small molecule stabilizers of the endoplasmic reticulum resident proteome: Secreted ER Calcium Modulated Protein (SERCaMP) assay (AID 1508630); further: on the % scale 0 is the no-effect control and ±100 the full control effect
# Summary of the method: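 The SH-SY5Y reporter protocol was run at 3 concentrations up to 38.3 uM (primary) or 11 concentrations (follow-up): 16 h compound, 100 nM thapsigargin for 4 h, then extracellular luciferase luminescence.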
# [12] = target: 3',5'-cyclic-AMP phosphodiesterase 4B (Homo sapiens) (UniProt Q07343); assay: qHTS Assay for Inhibitors of PDE-IV (AID 607; active means well fitted activation curve with a large enough effect in the main read-out, with a control signal flat, not every such curve was filed as active; further: % of control where 0% means no effect)
# Chain of 3',5'-cyclic-AMP phosphodiesterase 4B (Homo sapiens) (Q07343 whole entry, looked up): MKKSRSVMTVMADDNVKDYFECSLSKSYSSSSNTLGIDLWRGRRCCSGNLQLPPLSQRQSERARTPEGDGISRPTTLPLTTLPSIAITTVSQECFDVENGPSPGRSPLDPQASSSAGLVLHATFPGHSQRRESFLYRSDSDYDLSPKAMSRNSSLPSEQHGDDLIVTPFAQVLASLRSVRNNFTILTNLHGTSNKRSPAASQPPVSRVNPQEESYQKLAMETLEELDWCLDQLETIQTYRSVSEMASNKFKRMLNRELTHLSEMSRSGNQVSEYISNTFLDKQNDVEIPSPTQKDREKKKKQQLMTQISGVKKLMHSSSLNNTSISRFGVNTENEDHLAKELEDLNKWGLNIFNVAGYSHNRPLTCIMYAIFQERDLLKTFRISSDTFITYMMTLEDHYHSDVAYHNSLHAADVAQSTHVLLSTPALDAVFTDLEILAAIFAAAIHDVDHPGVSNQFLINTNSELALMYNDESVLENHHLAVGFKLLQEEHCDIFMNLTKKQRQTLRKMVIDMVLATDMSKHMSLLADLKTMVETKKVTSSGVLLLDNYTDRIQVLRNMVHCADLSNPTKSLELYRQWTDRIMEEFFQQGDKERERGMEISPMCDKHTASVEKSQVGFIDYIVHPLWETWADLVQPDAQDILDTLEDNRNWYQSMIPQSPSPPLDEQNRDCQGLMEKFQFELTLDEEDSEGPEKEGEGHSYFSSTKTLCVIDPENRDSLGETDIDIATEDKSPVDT
# Summary of the method: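 The readout is membrane depolarisation from a cAMP-sensing CNG channel, detected with a potential dye at ex 535/em 590. Cells were HEK293-derived (endogenous PDE-IV) at 1000 cells/well, titrated up to 22.9 uM final.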
# [13] = target: Glutathione peroxidase 1 (Homo sapiens) (UniProt P07203); assay: Primary qHTS Assay for Inhibitors of Recombinant Selenoprotein Glutathione Peroxidase 1 (GPX1) (AID 1845191); further: nearly all actives have a fitted effect of over 65% in size
# Chain of Glutathione peroxidase 1 (Homo sapiens) (P07203 whole entry, looked up): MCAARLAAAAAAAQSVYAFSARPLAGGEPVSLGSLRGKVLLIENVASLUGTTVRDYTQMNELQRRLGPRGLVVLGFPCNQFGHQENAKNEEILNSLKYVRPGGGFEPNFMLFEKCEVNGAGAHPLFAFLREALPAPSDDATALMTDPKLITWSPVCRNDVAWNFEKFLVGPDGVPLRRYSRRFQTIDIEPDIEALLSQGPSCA
# Summary of the method: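 NADPH consumption tracked by fluorescence at 340/450 nm between t=0 and t=15 min, room temperature. Final mix: 10 nM GPX1, 100 nM glutathione reductase, 1 mM GSH, 0.5 mM NADPH, 0.5 mM cumene hydroperoxide, 0.01% BSA; 30 min compound–enzyme preincubation.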
# [14] = qHTS drug screen for cell cycle checkpoint inhibitors in PARPi-resistant BRCA-mutant ovarian cancer cell lines. (AID 1963452; calls by dose curve); conditions: PEO1/OlaR viability, CellTiter-Glo luminescence, 96 h, stronger effect = lower value
# Summary of the method: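 PEO1, PEO4 and PEO1/OlaR ovarian cancer cells, 600 per well, exposed 96 h at 37C to a dilution series. Viability read by CellTiter-Glo luminescence, normalized to DMSO and empty wells; activity summarized as Z-AUC.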
# [15] = target: Lysosomal acid glucosylceramidase (Homo sapiens) (UniProt P04062); assay: Glucocerebrosidase-p2 (AID 348; in the data active means potency below about 10 µM; further: potency means the concentration at half of the fitted maximal effect); conditions: purified GBA, blue fluorogenic substrate, 40 min
# Chain of Lysosomal acid glucosylceramidase (Homo sapiens) (P04062 whole entry, looked up): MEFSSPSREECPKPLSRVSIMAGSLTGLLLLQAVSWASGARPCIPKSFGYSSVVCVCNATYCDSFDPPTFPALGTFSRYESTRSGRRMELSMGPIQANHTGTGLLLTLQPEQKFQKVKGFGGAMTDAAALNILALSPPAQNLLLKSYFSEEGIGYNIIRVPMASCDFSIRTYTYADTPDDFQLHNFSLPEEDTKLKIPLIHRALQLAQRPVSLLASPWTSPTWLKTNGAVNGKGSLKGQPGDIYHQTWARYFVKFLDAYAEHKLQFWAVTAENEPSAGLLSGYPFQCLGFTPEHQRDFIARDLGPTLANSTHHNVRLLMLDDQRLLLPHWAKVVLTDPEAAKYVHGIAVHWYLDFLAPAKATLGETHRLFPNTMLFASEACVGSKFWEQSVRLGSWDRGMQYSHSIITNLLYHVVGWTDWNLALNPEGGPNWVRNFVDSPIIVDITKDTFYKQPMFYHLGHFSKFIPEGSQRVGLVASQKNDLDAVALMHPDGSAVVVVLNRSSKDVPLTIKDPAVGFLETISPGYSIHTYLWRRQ
# Summary of the method: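 Normal human glucocerebrosidase (0.2 nM) with blue fluorogenic substrate (80 uM final) in citrate/phosphate pH 5.9 with 10mM sodium taurocholate, 0.01% tween-20; 40 min RT, NaOH/glycine stop; fluorescence Ex 365/Em 440; AC50 from a titration from 0.6 nM upwards.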
# [16] = target: Ubiquitin carboxyl-terminal hydrolase 1 (Homo sapiens) (UniProt O94782); assay: Inhibitors of USP1/UAF1: Pilot qHTS (AID 504865); further: nearly all actives have a fitted effect of over 35% in size; further: potency means the concentration at half of the fitted maximal effect
# Chain of Ubiquitin carboxyl-terminal hydrolase 1 (Homo sapiens) (O94782 whole entry, looked up): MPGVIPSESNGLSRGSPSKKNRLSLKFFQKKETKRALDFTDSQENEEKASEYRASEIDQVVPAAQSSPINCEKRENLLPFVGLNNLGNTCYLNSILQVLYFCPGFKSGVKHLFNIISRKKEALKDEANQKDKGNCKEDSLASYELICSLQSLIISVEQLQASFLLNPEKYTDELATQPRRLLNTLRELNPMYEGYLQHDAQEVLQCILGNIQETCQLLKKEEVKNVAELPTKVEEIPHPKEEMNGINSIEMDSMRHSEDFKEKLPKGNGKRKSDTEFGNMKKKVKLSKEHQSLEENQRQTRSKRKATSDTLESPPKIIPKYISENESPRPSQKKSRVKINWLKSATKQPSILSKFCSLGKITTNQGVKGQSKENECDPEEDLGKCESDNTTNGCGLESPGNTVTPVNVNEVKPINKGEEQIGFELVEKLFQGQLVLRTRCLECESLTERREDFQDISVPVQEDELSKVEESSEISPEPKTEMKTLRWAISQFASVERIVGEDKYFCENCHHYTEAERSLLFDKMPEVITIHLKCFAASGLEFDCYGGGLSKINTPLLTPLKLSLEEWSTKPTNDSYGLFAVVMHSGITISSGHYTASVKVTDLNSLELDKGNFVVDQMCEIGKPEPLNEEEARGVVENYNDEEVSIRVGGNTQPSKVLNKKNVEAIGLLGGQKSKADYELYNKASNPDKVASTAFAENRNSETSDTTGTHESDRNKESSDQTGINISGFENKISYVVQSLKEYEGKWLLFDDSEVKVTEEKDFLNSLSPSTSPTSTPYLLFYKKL
# Summary of the method: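 Kinetic fluorescence assay: 1nM USP1/UAF1, 15 min compound preincubation, then 150nM Ub-Rho; 480/540 nm.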
# [17] = Primary qHTS for inhibitors of nuclear receptor binding SET domain protein 2 (NSD2) in an isogenic RCH-ACV NSD2 p.E1099K mutant (9B) (AID 1645876); further: on the % scale 0 is the no-effect control and ±100 the full control effect; nearly all actives have a fitted effect of over 70% in size
# [18] = Primary qHTS for inhibitors of nuclear receptor binding SET domain protein 2 (NSD2) in an RCH-ACV wild type WT cells (2C) (AID 1645877); further: on the % scale 0 is the no-effect control and ±100 the full control effect; nearly all actives have a fitted effect of over 70% in size
# [19] = target: Phospholipid hydroperoxide glutathione peroxidase GPX4 (Homo sapiens) (UniProt P36969); assay: Primary qHTS Assay for Inhibitors of Recombinant Selenoprotein Glutathione Peroxidase 4 (GPX4) (AID 1845192); conditions: outcome: dose series up to 50 µM unless noted; further: potency means the concentration at half of the fitted maximal effect; nearly all actives have a fitted effect of over 65% in size
# Chain of Phospholipid hydroperoxide glutathione peroxidase GPX4 (Homo sapiens) (P36969 whole entry, looked up): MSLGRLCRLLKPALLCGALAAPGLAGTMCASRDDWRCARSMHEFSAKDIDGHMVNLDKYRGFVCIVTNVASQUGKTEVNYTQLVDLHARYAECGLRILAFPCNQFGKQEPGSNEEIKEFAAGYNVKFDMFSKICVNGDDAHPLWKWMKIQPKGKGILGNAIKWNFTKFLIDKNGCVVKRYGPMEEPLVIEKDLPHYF
# Summary of the method: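 NADPH consumption followed by fluorescence at 340/450 nm, t=0 and after 15 min at room temperature. Reaction started with cumene hydroperoxide (0.5 mM final) after 30 min compound–GPX4 preincubation; final 200 nM GPX4, 100 nM GR, 1 mM GSH, 0.5 mM NADPH.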
# [20] = measured here: cell count channel max response
# [21] = measured here: lipid channel max response
# [22] = measured here: PEO1 parental Z-AUC
smiles,measurement,setting,value
COc1ccccc1CNc1ncncc1-c1ccoc1,"activity change, negative = inhibition",[1],-6.36% (inactive)
same,Potency,[2],1.26 µM (active)
same,"activity change, negative = inhibition",[3],-22.1% (inactive)
same,"activity, negative = inhibition",[4],-4.03% (inactive)
same,Potency,[5],> 46 µM (inactive)
same,Potency,[6],> 46 µM (inactive)
same,outcome,[7],inactive
same,Potency,[8],inactive
same,outcome,[9],inactive
same,"activity change, negative = inhibition",[10],9.08% (inactive)
same,max response,[10]; [20],-3.49%
same,max response,[10]; [21],5.8%
same,Potency,[11],inactive
CC(C)NC(=O)N1CCC2(CC1)CCN(C(=O)c1ccncc1)CC2,Potency,[2],inactive
same,"activity change, negative = inhibition",[3],1.59% (inactive)
same,"activity, negative = inhibition",[4],-8.96% (inactive)
same,Potency,[6],> 46 µM (inactive)
same,outcome,[7],inactive
same,Potency,[12],inactive
same,Potency,[8],inactive
same,"activity change, negative = inhibition",[10],-0.818% (inactive)
same,max response,[10]; [20],9.1%
same,max response,[10]; [21],9.91%
same,Potency,[11],inactive
COc1ncc2nc(-c3cc(F)cc(F)c3)c(=O)n(CCC#N)c2n1,"activity change, negative = inhibition",[1],2.61% (inactive)
same,Potency,[2],6.31 µM (active)
same,"activity change, negative = inhibition",[3],-5.52% (inactive)
same,"activity, negative = inhibition",[4],-7.47% (inactive)
same,Potency,[5],> 9.22 µM (inactive)
same,Potency,[6],> 46 µM (inactive)
same,outcome,[7],inactive
same,Potency,[12],inactive
same,Potency,[8],inactive
same,"activity change, negative = inhibition",[10],5.74% (inactive)
same,max response,[10]; [20],17.3%
same,max response,[10]; [21],25.6%
same,Potency,[11],inactive
CO[C@H]1/C=C/O[C@@]2(C)Oc3c(C)c(O)c4c(O)c(c5c(c4c3C2=O)=NC2(CCN(CC(C)C)CC2)N=5)NC(=O)/C(C)=C/C=C/[C@H](C)[C@H](O)[C@@H](C)[C@@H](O)[C@@H](C)[C@H](OC(C)=O)[C@@H]1C,Potency,[13],inactive
same,Z-AUC,[14],1.28 (inactive)
same,Z-AUC,[14]; [22],0.697
same,Z-AUC,[14]; measured here: PEO4 Z-AUC,0.909
COc1ccccc1-c1cncnc1NCCN1CCOCC1,Potency,[15],> 11.4 µM (inactive)
same,"activity, negative = inhibition",[4],1.09% (inactive)
same,Potency,[5],> 46 µM (inactive)
same,Potency,[6],> 46 µM (inactive)
same,outcome,[7],inactive
same,Potency,[12],inactive
same,outcome,[9],inactive
same,"activity change, negative = inhibition",[10],0.65% (inactive)
same,max response,[10]; [20],4.25%
same,max response,[10]; [21],4.66%
same,Potency,[16],inactive
Cc1ccc(NS(=O)(=O)c2ccc3c(c2)C2C=CCC2C(c2ccc(C(=O)O)cc2)N3)cc1C (stereo not given),Potency,[17],inactive
same,Potency,[18],inactive
same,Potency,[13],inactive
same,Potency,[19],22.7 µM (active)
same,Z-AUC,[14],-0.665 (inactive)
same,Z-AUC,[14]; [22],-0.264
same,Z-AUC,[14]; measured here: PEO4 Z-AUC,-0.866
CC(C)=CCC1=C(O)c2ccccc2C(=O)C1=O,outcome,[9],inactive
same,"activity change, negative = inhibition",[10],-0.846% (inactive)
same,max response,[10]; [20],-0.752%
same,max response,[10]; [21],0.642%
same,Potency,[16],35.5 µM (active)
same,Potency,[11],inactive
